Test results published in the supplement of paper PMC6555819.

Columns and labels:
Assay in all cases: PBM binding z-score (relative to random genomic background probes); higher = stronger binding; sequences stand for … in GC…GCGATTGACAGCGTAGAATGAAGG
[1] = system: FXR:RXRa (NR concentration 270 nM, RXRa partner concentration 90 nM)
Outline: (§1)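 On custom Agilent 4×180K arrays, double-stranded probes with 34-nt variable regions carried direct-repeat seeds, single-nucleotide variants, half-site ablations or random human genomic background. Ligand-free nuclear receptor dimers were applied for 1 h, and binding was read with antibodies against each partner (one per run). Binding z-scores come from regression-normalized fluorescence, with the random background probes as reference.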

[2] = system: LXRa:RXRa (NR concentration 270 nM, RXRa partner concentration 90 nM)
Outline: as §1

[3] = system: LXRa homodimer (NR concentration 270 nM)
Outline: as §1

[4] = system: LXRb:RXRa (NR concentration 270 nM, RXRa partner concentration 90 nM)
Outline: as §1

[5] = system: LXRb homodimer (NR concentration 270 nM)
Outline: as §1

[6] = system: PPARa:RXRa (NR concentration 270 nM, RXRa partner concentration 90 nM)
Outline: as §1

[7] = system: PPARg:RXRa (NR concentration 180 nM, RXRa partner concentration 90 nM)
Outline: as §1

[8] = system: PPARg:RXRa 270nM:90nM, anti-RXR (NR concentration 270 nM, RXRa partner concentration 90 nM)
Outline: as §1

[9] = system: PPARg:RXRa 30nM:10nM, anti-RXR (NR concentration 30 nM, RXRa partner concentration 10 nM)
Outline: as §1

[10] = system: PPARg:RXRa 90nM:30nM, anti-RXR (NR concentration 90 nM, RXRa partner concentration 30 nM)
Outline: as §1

[11] = system: PPARg:RXRa DBDmut IVT, anti-RXR (DBD mutation: RXRa K156A/R161A, NR concentration 270 nM, RXRa partner concentration 90 nM)
Outline: as §1

[12] = system: PPARg:RXRa IVT, anti-PPARg (NR concentration 270 nM, RXRa partner concentration 90 nM)
Outline: as §1

[13] = system: PPARg DBDmut:RXRa IVT, anti-PPARg (DBD mutation: PPARg1 K132A/R137A, NR concentration 270 nM, RXRa partner concentration 90 nM)
Outline: as §1

[14] = system: PPARg DBDmut IVT, anti-PPARg (DBD mutation: PPARg1 K132A/R137A, NR concentration 270 nM)
Outline: as §1

[15] = system: PPARg homodimer (NR concentration 180 nM)
Outline: as §1

[16] = system: PXR:RXRa (NR concentration 270 nM, RXRa partner concentration 90 nM)
Outline: as §1

[17] = system: PXR homodimer (NR concentration 270 nM)
Outline: as §1

[18] = system: RARa:RXR (NR concentration 270 nM, RXRa partner concentration 90 nM)
Outline: as §1

[19] = system: RARa homodimer (NR concentration 270 nM)
Outline: as §1

[20] = system: RARb:RXRa (NR concentration 270 nM, RXRa partner concentration 90 nM)
Outline: as §1

Sequence	PBM binding z-score [1]	PBM binding z-score [2]	PBM binding z-score [3]	PBM binding z-score [4]	PBM binding z-score [5]	PBM binding z-score [6]	PBM binding z-score [7]	PBM binding z-score [8]	PBM binding z-score [9]	PBM binding z-score [10]	PBM binding z-score [11]	PBM binding z-score [12]	PBM binding z-score [13]	PBM binding z-score [14]	PBM binding z-score [15]	PBM binding z-score [16]	PBM binding z-score [17]	PBM binding z-score [18]	PBM binding z-score [19]	PBM binding z-score [20]
CAAACTAGGTCACCGGAAGGTCAGAGTCCGCATG	5.32	4.74	2.63	4.09	0.598	5.96	9.65	7.46	5.57	7.33	8.5	8.94	4.78	2.92	4.96	4.71	0.703	6.14	2.03	5.31
ATCTCTAGGTAAAGATAGTTCATTGAATGCAAAT	0.585	5.32	1.71	1.59	0.747	1.36	1.11	0.714	0.293	0.846	1.7	1.76	1.3	1.29	0.829	2.33	1.98	1.25	1.34	1.06
AGAATGAGGTTAAGATCAGAGAAACAGAATACAT	2.3	2.12	0.0426	1.9	-0.125	3.61	2.54	2.18	0.874	1.71	2.25	2.51	1.54	1.04	0.538	1.22	0.611	2.03	0.226	1.86
CCGAATGGGGCATAAGGTTACCATAAGCCAGCCC	0.489	2.03	-0.224	0.966	-0.843	2.15	2.29	3.95	1.7	3.62	0.417	1.24	-1.29	-1.15	0.844	0.477	-0.466	1.55	-0.315	1.79
AGAATGAGGTTATACGTAGCTCAGGGAAGAAAGT	1.61	1.23	-0.204	1.05	-0.347	2.86	1.46	1.95	0.439	1.23	3.72	1.8	0.808	0.83	0.431	0.653	0.0212	1.15	0.35	1.11
ATATGTAGGTTAGATCCGGGTCATTCAGGCTATG	1.55	2.3	0.843	1.99	0.185	3.74	4.17	3.71	1.53	2.86	6.3	6.32	1.34	0.983	1.65	3.1	1.25	3.08	1.01	2.03
CCTACTTGGCCAAAGGTCATTGATTCCAATGCTC	5.47	5.24	4.8	5.11	1.42	5.78	9.42	8.35	8.32	9.45	2.53	4.83	0.228	0.876	3.67	5.46	2.07	5.85	1.65	4.57
TAGCCTAGGTCAGATCGGGCCAGTAAACGCTATA	2.02	1.16	-0.524	0.637	-0.2	1.5	0.341	0.516	-0.817	-0.377	0.412	1.24	-0.563	-0.294	-0.374	1.12	-0.666	0.814	-1.71	2.85
TCGAGTATGTTACCAATGGGGCATTCAGCTTTCT	-0.179	-0.268	-0.402	0.416	-0.279	0.256	-0.157	0.416	1.14	0.894	1.25	0.121	-0.168	-0.0708	-0.422	0.0821	-0.273	0.0781	-0.543	-0.0471
AGAACGCGGGCACGCTGAGTTGATAGCAGAGTAG	-0.237	-0.318	-0.326	-0.68	-1.1	-0.532	0.363	-0.844	-0.786	-0.727	0.0817	-0.217	-0.65	-1.15	-0.455	-0.502	-0.289	-0.215	-0.302	0.31
CAGACTAGGTCACGAAAGGTCAAAGTCGAATGAC	7.54	8.31	7.86	7.34	2.45	6.6	9.66	7.89	5.88	7.73	7.63	8.03	2.48	2.21	6.4	6.89	2.84	7.62	4.19	5.6
ATATGTAGGTTATCGAGTCATTCAGTTTGCGCAT	0.672	1.1	0.419	1.04	0.701	3.37	4.61	4.14	2	3.27	6.65	6.84	3.25	2.73	1.91	0.622	0.241	0.687	1	0.872
CCTCGGAGGACAGAAGGTCAGCGCTGTCCGCTTT	1.68	2.01	0.184	1.17	-0.704	2.2	-0.154	1.57	-0.543	0.613	-0.144	0.0652	-1.29	-1.5	1.24	1.96	-0.497	2.76	0.504	3.68
TCTTGGAGGACACGAAAGGTCAGAGCTCGACATC	3.33	4.06	2.83	3.37	0.286	3.75	1.68	3.16	2.54	2.89	2.26	2.63	0.421	0.521	2.91	4.16	0.329	4.3	0.376	4.39
CTACCAGGGTGAACAAGGTCGTTGATTACTATTC	0.789	1.46	0.0612	1.76	-0.454	2.41	0.951	1.28	0.0757	0.507	1.3	1.86	0.284	-0.282	1.61	3.12	0.95	2.67	-0.135	1.42
